Shown is part of a subset that was picked to be rich in hits.
KDM5B inhibitor = inhibitors of human KDM5B histone demethylase; Q9UGL1; KDM5B demethylase, FDH-coupled NADH fluorescence (FDH is formaldehyde dehydrogenase); Potency, µM (top dose mostly 57.7 µM), actives largely listed as inhibitors; hit rate 2.6% among 220,000; AID 1347165; active means well fitted inhibition curve with a large enough effect; further: nearly all actives have a fitted effect of over 70% in size
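Coupled FDH/NAD⁺ fluorescence readout. KDM5BΔAP 200 nM final; compound titration, 10 min RT preincubation; substrate mix 12.5 µM H3K4me3, 25 µM 2-OG, 50 µM Fe(II), 100 µM ascorbate, 0.25 mM NAD⁺, 0.25 U/mL FDH; ΔRFU over 30 min.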
Hits are given with their value; . = inactive; ! = not confirmed by another sample.

SMILES	KDM5B inhibitor
Cc1cc2cc(-c3c(C)noc3C)nc(Nc3ccc(F)cc3)c2o1	32µM
CC(C)(Oc1nn(CCN2CCOCC2)c2ccccc12)C(=O)NCCCn1ccnc1	.
COC(=O)C1=C(N)Oc2c(oc(CO)cc2=O)C1c1ccc(F)cc1F (centres undefined)	.
N#CC(C#N)=Cc1cccn1-c1ccc2ccccc2c1	.
COc1ccc(-c2ccc3nnc(CNC(=O)CNC(=O)c4ccccc4)n3n2)cc1	28µM
Cc1cc(C)cc(Nc2nc(C)cc(=O)n2CC(=O)Nc2cccc(Br)c2)c1	28.2µM
O=C(O)COc1ccc(/C=C2/NC(=O)NC2=O)cc1Br	.
C[C@H](Nc1ncnc2sc3c(c12)CCC3)C(=O)O	.
CC(C)NC(=O)N1CCNc2cnc(Nc3cccc(F)c3)nc2C1	31.6µM
O=C(Nc1ccccc1C(=O)NCc1cccnc1)c1cccnc1	.
OC1CCCN(c2ccc(-c3nc(-c4cccc(C(F)(F)F)c4)no3)cn2)C1 (centres undefined)	35µM
Cc1cccc(N2CCN(C(=O)c3nn(Cc4ccccc4)c(=O)c4ccccc34)CC2)c1C	.
C=CCN(Cc1ccccc1F)C(=O)Cc1nn(C)c(=O)c2ccccc12	.
O=Cc1ccc(-c2cc(C(F)(F)F)ccc2Cl)o1	.
O=C1N[C@H](CC(=O)N2CCN(c3ccccn3)CC2)C(=O)Nc2ccccc21	28.2µM
CC1CCCCN1C(=O)c1cc2cc([N+](=O)[O-])ccc2oc1=O (centres undefined)	.
CCC(=O)Nc1sc2c(c1C#N)CCC(C(C)(C)CC)C2 (centres undefined)	.
Cc1ccc2c(C)cc(SCC(=O)N3CCOCC3)nc2c1	.
COc1cc(C(=O)C(C#N)C(=O)CC(C)(C)C)cc(Cl)c1OC (centres undefined)	.
CN(CC(=O)Nc1ccc(Cl)c(C(F)(F)F)c1)Cc1cc(Cl)cc2c1OCOC2	.
CCCOC(=O)c1ccc(Oc2c(C)oc3cc(OC(=O)N4CCOCC4)ccc3c2=O)cc1	.
O=C(CSc1ncnc2ccccc12)Nc1ccccc1	.
CC(C)CN1C(=O)c2cccn2CC1C(=O)NC1CCN(Cc2ccccc2)CC1 (centres undefined)	.
Cc1ccc(C)c(S(=O)(=O)c2nnn3c2nc(Nc2ccc(C)c(C)c2)c2ccccc23)c1	.
CCc1cccc(Nc2ncncc2-c2nc(-c3ccccc3)no2)c1	.
SMILES	KDM5B inhibitor
O=C1N(Cc2ccc(F)cc2)CCCC12CCN(CC1CCCC1)C2 (centres undefined)	.
O=C1COCCN1c1cc(-c2cccc(F)c2)cn2cncc12	35µM
COCc1ccc2c(c1)c(OC(C)(C)C(=O)Nc1ccc(OC)cc1)nn2Cc1cccnc1	.
CCCN(C)C(=O)CC1COc2ccc(C(=O)NCCOC)cc2N1C (centres undefined)	32µM
COc1cccc(C(=O)NCc2cn3cccc(C)c3n2)c1	.
O=[S+]([O-])(c1ccncc1)c1nnn2c1nc(N1CCCCC1)c1ccccc12	.
Cc1cccc(NC(=O)CCc2c[nH]c3ccccc23)c1	.
CCC(C)NC(=O)c1ccc(CNC(=O)C2CCCCC2)cc1 (centres undefined)	.
CCC(CC)C(=O)N1CCN(C(=O)c2ccccc2C(=O)c2ccc(F)cc2)CC1	.
Clc1ccc(-c2nnc(NCCN3CCCC3)c3ccccc23)cc1	.
CC(C)CCNC(=O)CCNC(=O)c1ccccc1	.
COc1ccccc1-c1noc(-c2nc(-c3ccc4c(c3)OCO4)no2)n1	.
Cc1ccc(C(=O)NCC(O)c2ccc(C)cc2)cc1 (centres undefined)	.
CC(=O)NCCC(=O)N1Cc2ccccc2CC2(CCCN(CC3CCNC3)C2)C1 (centres undefined)	.
CCN(CC)C(=O)c1ccc(-c2nnc3ccc(NC(=O)C4CC4)cn23)cc1	22µM
CCCCn1nc(C(=O)NCc2ccc(C(=O)O)cc2)c2ccccc2c1=O	.
O=C(COC(=O)COc1ccc2c(c1)CCC2)NC1CCCCC1	.
COC(=O)C1=C(C)N(C2CC2)C(=S)NC1c1cccs1 (centres undefined)	.
CN1CCOc2c(C(=O)NCc3cccnc3)cc(-c3ccccc3O)cc21	32µM
CC(C)OCCCNc1nc2c(S(=O)(=O)c3ccc(C(C)C)cc3)nnn2c2ccccc12	.
CC(C)NC(=O)c1ccc2c(c1)C1(CCN(CC3CC3)C1)CN2Cc1ccccc1 (centres undefined)	28µM
O=C(NCC1CCCO1)c1ccc2oc(-c3ccc(C(F)(F)F)cc3)nc2c1 (centres undefined)	25µM
COc1cccc(-c2cc(-c3cccnc3)c3cncn3c2)c1OC	35.5µM
OC[C@@H]1O[C@H](CNCc2cccc(Cl)c2)[C@H](N2CCN(c3ccccn3)CC2)[C@@H]1O	25µM
Cc1ccc(Cl)cc1NC(=O)c1nc2ccccc2nc1N1CCCCC1	.
SMILES	KDM5B inhibitor
CCc1ccc2oc(=O)cc(CN3CCN(CC(=O)N(C)C4CCCCC4)CC3)c2c1	.
O=C(CSc1ccc2c(c1)OCCCO2)Nc1ccc2ccccc2c1	.
CC(=O)c1ccc(NC(=O)COc2nc(C(C)C)c3c(c2C#N)CCCC3)cc1	.
O=C(CCCc1ccccc1)N1C[C@@H](CO)[C@H](c2nc(C3CC3)no2)C1	.
Cc1ccc(C(=O)Nc2ccccc2-c2nc(Cc3ccccc3)no2)cn1	.
Cc1nn(-c2ccccn2)c(C)c1[C@@H]1C=C[C@@H](NC(=O)CCC(=O)O)C1	.
O=C1CO[C@H]2CN(Cc3ccccc3)C[C@H]2N1Cc1cccc(C(F)(F)F)c1	.
CCN(CC)CCNC(=O)CNC(=O)c1nn(-c2ccc(OC)cc2)c(=O)c2ccccc12	.
COc1ccc(C2Cn3nnc(-c4nc(-c5ccccc5Br)no4)c3CO2)cc1 (centres undefined)	.
COc1ccc(Cn2c(C)c(CNCc3cc(OC)c(OC)c(OC)c3)c(C(=O)O)c2C)cc1	.
CNC(=O)C1CCN(C(=O)c2ccc3[nH]c(C)c(C)c3c2)CC1	.
Cc1ccc2c(=O)cc(C(=O)N3CCN(c4cccc(Cl)c4)CC3)oc2c1C	.
Cn1c(=O)[nH]c(=O)c2c1nc(N1CCN(Cc3ccccc3F)CC1)n2CCc1ccccc1	.
O=C(NCC1Cn2cccc2C(=O)N1Cc1ccccc1)c1ccsc1 (centres undefined)	.
CCS(=O)(=O)N1CCC(Nc2cccnc2)C1 (centres undefined)	22µM
COc1cccc(N2C(=O)NC(=NC3CCCC3)C23CCCN([S+](=O)([O-])c2cccs2)C3)c1 (centres undefined)	.
COc1ccc(C(=O)N[C@H]2COC[C@H]2Cc2cc(C)no2)c(OC)n1	.
COc1nc2nc(CCc3ccccc3)n(C)c2cc1-c1ccnc(C)c1	40µM
O=C(COC(=O)COc1ccccc1F)Nc1ncc(C(F)(F)F)cc1Cl	.
CC(C(=O)N1CCCC1)n1cnc2c1c(=O)n(C)c(=O)n2C (centres undefined)	.
Cc1oc(-c2cccc(C(F)(F)F)c2)cc1C(=O)NC(C)C	.
Cn1ncc2c(C(=O)N3CCOCC3)cc(-c3cc(Cl)cc(Cl)c3)nc21	.
Cc1cnc2c(S(=O)(=O)NCCCNS(C)(=O)=O)cccc2c1	.
O=C(NCc1cccnc1)c1ccc2c(c1)N(Cc1ccccc1F)C(=O)c1ccccc1S2=O (centres undefined)	.
COc1cc2c(cc1OC)C(C[C@H]1CN(C(=O)c3ccc(N(C)C)cc3)CC[C@H]1CC(=O)O)=NCC2	28.2µM
Cc1cccc(NC(=O)c2ccccc2NC(=O)c2nc(-c3ccccc3)oc2C)c1	.

High-throughput results deposited in PubChem by National Center for Advancing Translational Sciences (NCATS).
